MARV entry inh: qHTS for inhibitors of binding or entry into cells for Marburg Virus. hit rate 1.8% among 300,000. Marburg virus pseudotyped entry inhibition, cell reporter. Potency, µM (highest dose often 37.8 µM), actives largely listed as inhibitors. AID 540276, 2011; calls by dose curve; tested in HEK293 cells
RE007 growth inh: qHTS Assay for Inhibitors of the HIV-1 protein Vpr; S. pombe RE007 Vpr strain, BacTiter-Glo ATP luminescence, 24 h; Potency, µM (series often up to 92.2 µM), hits mostly inhibitors; hit rate 0.21% among 360,000; AID 651644, 2012; active means well fitted falling curve with a large enough effect; inconclusive means small, poorly fitted or top-dose-only effect; inactive means no such curve, though single readings can be large or run the other way; further: nearly all actives have a fitted effect of over 50% in size
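Fission yeast strain RE007, carrying one chromosomally integrated HIV-1 vpr copy, was seeded at OD 0.01 in PMG+AL medium with 23 nL pinned compound. After 24 h at 30 °C and 99% humidity, viability was read by BacTiter-Glo luminescence.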
HCV inhibitor: qHTS Assay for Inhibitors of Hepatitis C Virus (HCV); hit rate 3.4% among 340,000; Huh7.5.1 HCVcc-Cre infection, luciferase reporter, 44 h; Potency, µM (top dose mostly 41.8 µM), most hits filed as inhibitors
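Luciferase read-out (15 sec integration) after a 15 min room-temperature substrate step quantifies HCVcc-Cre infection. Cells, 1,000 per well, had compound added 4 h post-plating, then virus at ~0.5 moi, and were cultured 44 h.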
LASV entry inh: qHTS for Inhibitors of binding or entry into cells for Lassa Virus; Lassa virus pseudotype entry inhibition, cell reporter; Potency, µM (titrated, usually from 37.9 µM), usual class: inhibitors; hit rate 1.2% among 300,000; calls by dose curve; tested in HEK293 cells; further: nearly all actives have a fitted effect of over 50% in size
Sm TGR block: qHTS Assay for the Inhibitors of Schistosoma Mansoni Peroxiredoxins | purified TGR, DTNB reduction, TNB absorbance 405 nm | Potency, µM (titrated, usually from 114 µM), hits mostly inhibitors | hit rate 3% among 360,000; further: nearly all actives have a fitted effect of over 60% in size
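Kinetic colorimetric format: TGR-catalysed, NADPH-driven DTNB reduction monitored via TNB absorbance. Enzyme dispensed at 20 nM; compound exposure 15 min at room temperature before reaction start.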
FMDV antiviral: High Throughput Screening for Foot and Mouth Disease Virus Antivirals. FMDV antiviral cell-based qHTS. Potency, µM (series often up to 57.9 µM), most hits filed as inhibitors. hit rate 1.2% among 410,000; calls by dose curve; tested in HEK293T cells; further: read-out not given here; nearly all actives have a fitted effect of over 45% in size
Numbers stand for hits; 0 = inactive; ? = inconclusive; - = not tested or not shown; ! = not confirmed by another sample; [ ] = another dose, or the depositor's remark. An excerpt weighted towards active compounds, which were near 7.2% of everything screened. Unless noted, the call rests on the fitted dose curve; in most records, active means well fitted curve in the direction sought with a large enough effect; inconclusive means small, poorly fitted or top-dose-only effect, or another doubt; inactive means no such curve, though single readings can be large; an effect the other way counts as inactive or inconclusive.

SMILES	MARV entry inh	RE007 growth inh	HCV inhibitor	LASV entry inh	Sm TGR block	FMDV antiviral
CCCCNC(=O)C1=C(N)C(C(=O)Nc2ccc(C)c(S(=O)(=O)N3CCCCC3)c2)SC1=Nc1ccc(C)cc1C (stereo unspecified)	12.6µM	0	0	0	0	0
CC#CCN1c2ccccc2[C@]23CCC(=O)N(Cc4ccco4)C2=NC(C(=O)OC)=C(C(=O)OC)[C@H]13	0	-	-	-	-	-
Fc1ccccc1N=C1NN=C(c2ccccc2)CS1	11.2µM	0	?	?	0	0
CCOC(=O)CN1C(=O)[C@@]2(CC(C)=CC[C@@H](COc3ccccc3)O2)c2c(Br)cccc21	0	-	-	-	-	-
C/C(=N\N1CCN(C2c3ccccc3-c3ccccc32)CC1)c1ccncc1	0	0	0	0	0	13µM
COc1cccc(Cn2c(=O)cnc3cnc(N(C)C)nc32)c1	-	-	-	-	-	0
CC(C)(C)S(=O)N1Cc2ccc(CO)cc2[C@@H]1CCO (stereo partly specified)	-	0	0[8.37 µM]	-	-	40µM
CC(=O)c1ccc(NC(=O)c2cn(-c3ccccc3)nc2-c2ccncc2)cc1	?	0	0	?	0	0
O=S(=O)(c1ccc(Cl)cc1)N1CCCC(c2nc(-c3ccc(F)cc3)no2)C1 (stereo unspecified)	-	0	0	-	0	0
CCOc1ccc(OCC(=O)Nc2nccs2)cc1	?	?	0	?	-	8.9µM
CCOc1ccc2nc(N3CCCC(C(=O)NCCc4ccc(OCC)c(OCC)c4)C3)sc2c1 (stereo unspecified)	0	-	-	-	0	0
Cc1cc(C)c(S(=O)(=O)N/N=C/c2ccc([N+](=O)[O-])o2)c(C)c1	0	0	0	0	7.08µM	0
N#CCCn1cc(C(=O)Nc2ccc(F)cc2)c(-c2ccccc2)n1	-	0	0	-	0	0
CCC1(C)NC(C(=O)O)Cc2c1[nH]c1ccccc21 (stereo unspecified)	-	0	0	-	35µM	0
COc1ccc(NS(=O)(=O)c2cc(C)ccc2NC(=O)c2cc(C)oc2C)cc1	?	0	13µM!	?	0	0
O=C(O)C[C@H]1c2cc(C(F)(F)F)ccc2S(=O)(=O)N1Cc1ccccc1	-	0	0	-	-	0
COc1ccc(-c2oc3ncn4nc(-c5ccc(Cl)cc5)nc4c3c2-c2ccc(OC)cc2)cc1	0	-	-	0	0	0
C[C@@H]1C(c2ccccc2)=CC(=O)c2nc3ccccc3cc2[C@@H]1C(=O)N1CCCC1	0	-	-	-	-	-
CC(C)(C)c1ccc2c(c1)C(=O)c1ccccc1C2=O	?	0	0	8.9µM	0	0
CCOc1ccc(C(=O)N/N=C/c2ccc(SC)cc2)cc1	0	-	0	2.8µM	0	0
Cc1ccc(CNC(=O)C2CCC(CNS(=O)(=O)c3ccc(C)cc3)CC2)cc1 (stereo unspecified)	-	-	-	0	0	0
CCN(CC)c1ccc(C2NC(=O)c3ccccc3N2)cc1 (stereo unspecified)	?	0	0	6.3µM	-	11µM
COc1cc(N2C(=O)C=CC2=O)ccc1N1C(=O)C=CC1=O	?	0	?	?	-	32µM
COc1ccc(OC)c(N2Cc3cc(C)c(C)cc3C2)c1	?	0	22.4µM	0	44.7µM	0
COc1cc(NS(=O)(=O)c2cc(Br)cc3c2N(C(C)=O)C(C)C3)cc(OC)c1 (stereo unspecified)	-	-	-	?	0	0
SMILES	MARV entry inh	RE007 growth inh	HCV inhibitor	LASV entry inh	Sm TGR block	FMDV antiviral
CCOc1ccccc1CNC(=O)CN1C(=O)C2CCCCN2c2ccc(C(=O)N(C)C)cc21 (stereo unspecified)	-	-	-	0	0	0
COC1=CC(=O)C(O)=C/C1=C\C=C\c1ccccc1	-	-	-	-	-	40µM
O=C(Nc1cnc(N2CCC(N3CCCCC3)CC2)c(C(=O)O)c1)c1ccc(Br)cc1	-	-	-	0	?	0
CCOC(=O)c1c(C)[nH]c(C)c1S(=O)(=O)NCC(=O)Nc1cccc(SC)c1	-	-	-	0	0	0
CCCCCCN1CC(O)=C(c2ccccc2)C1=N	0	0	0	0	0	0
Clc1ccc(C2=CC(c3ccco3)n3ncnc3N2)cc1 (stereo unspecified)	0	0	?	0	50µM	0
CN(C)S(=O)(=O)c1cccc(N=C2NN=C(c3ccccc3)CS2)c1	?	0	35.5µM	?	0	?
O=C(NCc1ccco1)c1ccc2[nH]c(=O)c(=O)[nH]c2c1	-	0	0	-	0	?
COc1cc(C(=O)O/N=C2/C=C(C)C(=O)C=C2C)cc(OC)c1OC	0	0	0	0	0	0
CC(CCN1CCCc2nc(C)c(C)cc21)=NO[C@H](C)c1cn([C@@H]2COC[C@@H]2O)nn1	0	-	-	?	-	-
O=[N+]([O-])c1ccc(N=Nc2c(Cl)cc(O)cc2Cl)cc1	-	-	5µM	-	0	?
OC(c1cccnc1)c1ccc2c(c1)CN(Cc1cn(-c3ccccc3)nc1-c1ccccc1)CCO2 (stereo unspecified)	-	-	-	-	-	0
Oc1ccccc1-c1cc(-c2ccccc2)n[nH]1	-	0	?	-	-	0
CC1(C)N=C(N)N=C(N)N1c1cccc(C#N)c1	?	0	?	2.5µM	-	0
CCC(=O)N1CCN(c2ccc(NC(=O)c3cc4ccccc4o3)cc2Cl)CC1	11µM	0	11µM	?	0	8.9µM
COCCN(CCOC)c1nc(-c2ccccc2)nc2ccccc12	-	0	?	-	0	?
CCN(CC)CCNC(=O)c1ccc(NC(=O)c2cccc(S(=O)(=O)N3CCc4ccccc43)c2)cc1	8.91µM	0	?	0	0	0
O=C(COc1ccc(Cl)cc1)NCC(c1ccco1)S(=O)(=O)c1ccc(F)cc1 (stereo unspecified)	-	-	-	0	25.1µM	0
CCCCCC(O)CCCC(=O)O (stereo unspecified)	?	0[18.4 µM]	0	0	-	?
Oc1ccc(Br)cc1-c1cc(-c2ccccc2F)[nH]n1	0	0	?	0	0	0
CCOc1ccc(NC(=O)N(Cc2c[nH]c3ccccc23)C2CCCCC2)cc1	0	-	-	0	0	0
